# Hit rate of the full screen: of about 310,000 compounds, about 2,200 (0.71%) showed an effect of 50% or more. Effects have a minus sign here. Only a selection was taken, and strong results are over-represented in it overall.
# Target: human ether-à-go-go-related gene (hERG) potassium channel (human, UniProt Q12809)
# Test: primary screen, population patch clamp on CHO cells stably expressing hERG; higher = less effect of the substance
# human ether-à-go-go-related gene (hERG) potassium channel, sequence (Q12809 whole entry, looked up): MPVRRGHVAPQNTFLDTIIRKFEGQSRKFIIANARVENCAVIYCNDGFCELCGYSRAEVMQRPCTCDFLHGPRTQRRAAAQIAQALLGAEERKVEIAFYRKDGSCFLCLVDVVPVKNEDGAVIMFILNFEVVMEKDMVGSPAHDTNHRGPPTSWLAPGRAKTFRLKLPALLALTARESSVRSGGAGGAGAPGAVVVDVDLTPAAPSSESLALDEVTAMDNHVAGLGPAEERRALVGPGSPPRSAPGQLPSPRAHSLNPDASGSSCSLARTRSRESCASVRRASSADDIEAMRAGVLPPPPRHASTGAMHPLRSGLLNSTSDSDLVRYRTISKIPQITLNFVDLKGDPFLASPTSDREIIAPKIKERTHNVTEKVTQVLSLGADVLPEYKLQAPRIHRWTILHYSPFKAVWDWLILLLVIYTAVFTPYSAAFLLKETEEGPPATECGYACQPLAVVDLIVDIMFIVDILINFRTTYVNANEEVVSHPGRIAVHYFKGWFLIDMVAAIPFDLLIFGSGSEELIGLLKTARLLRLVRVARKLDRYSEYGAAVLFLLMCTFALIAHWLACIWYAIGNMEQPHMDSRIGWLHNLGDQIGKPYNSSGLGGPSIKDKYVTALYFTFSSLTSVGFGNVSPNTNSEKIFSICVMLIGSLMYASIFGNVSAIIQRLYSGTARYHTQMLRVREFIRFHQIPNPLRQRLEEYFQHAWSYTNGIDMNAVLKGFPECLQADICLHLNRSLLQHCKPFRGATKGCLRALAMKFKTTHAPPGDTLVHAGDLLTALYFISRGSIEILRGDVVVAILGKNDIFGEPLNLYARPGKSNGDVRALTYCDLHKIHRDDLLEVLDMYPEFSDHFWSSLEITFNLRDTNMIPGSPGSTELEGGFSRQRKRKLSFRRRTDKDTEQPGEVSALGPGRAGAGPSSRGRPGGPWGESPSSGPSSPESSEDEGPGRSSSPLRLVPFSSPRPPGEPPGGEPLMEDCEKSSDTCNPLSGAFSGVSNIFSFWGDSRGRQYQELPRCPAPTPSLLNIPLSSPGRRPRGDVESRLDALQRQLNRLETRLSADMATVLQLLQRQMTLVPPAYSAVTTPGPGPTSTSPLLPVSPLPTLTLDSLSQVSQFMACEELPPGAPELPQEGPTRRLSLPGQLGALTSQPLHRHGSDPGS
row,Compound,"hERG current change (%, negative = inhibition) at 1uM [%]"
1,Cc1nc2sccn2c(=O)c1S(=O)(=O)NCCc1ccccc1,-10.2
2,COc1ccc2nc3ccccc3nc2c1NC(=O)c1ccccc1Cl,-1.38
3,CC(C)(C)C(=O)N1NC(=Nc2ccccc2)SC1(C)C,7.38
4,O=C(c1ccc2c(c1)OCO2)C1CCCN(Cc2cn[nH]c2-c2ccccc2)C1 (centres unmarked),-67.3
5,COc1ccc(NC(=O)NCCCN2CCN(c3cc(C)ccc3C)CC2)cc1,-80.4
6,CCOC(=O)N1CCC(N2CCCC(C(=O)c3cc(C)c(OC)c(C)c3)C2)CC1 (centres unmarked),-28.1
7,O=C(CCN1CCN(c2ccccc2)CC1)N/N=C/c1ccccc1O,9.66
8,COc1cc(C)ccc1OCc1cc(C(=O)N(C)CCCN2CCOCC2)no1,-7.67
9,COc1ccc(C(CCNCc2ccc(N(C)C)cc2)C(C)C)cc1 (centres unmarked),2.49
10,O=C(Nc1ccnn1C1CCN(Cc2ccccc2)CC1)c1ccccc1Cl,-53.1
11,CCc1ccc(C(=O)OCC(=O)Nc2cccc(S(=O)(=O)NC3=NCCCCC3)c2)cc1,7.29
12,CCN(CC)c1nc2ccccc2c(N)c1-c1ccccc1.O=C(O)C(=O)O,-53.9
13,C#CC1CN(Cc2ccccc2)CC(C#C)N1C.Cl (centres unmarked),15.1
14,Cc1ccc(-c2nc(CN3CCCC(C(=O)N4CCOCC4)C3)c(C)o2)cc1 (centres unmarked),-9.44
15,CC(=O)c1ccc(N2CCN(c3ccccc3O)CC2)c([N+](=O)[O-])c1,12.9
16,CCN(CC)CC(=O)N1CCCC(C(=O)c2ccccc2OC)C1 (centres unmarked),6.77
17,COc1cc(SC)ccc1C(=O)OCC(=O)NC1CCCC1,9.49
18,Fc1cccc(Cc2noc(CN3CCN(C4CCc5ccccc5C4)CC3)n2)c1 (centres unmarked),-67.5
19,CCOC(=O)CSc1cn2c(n1)CCC2,14.5
20,CCOc1ccccc1NC(=O)C(=O)NCCC1=CCCCC1,9.84
21,Cc1ccc(/C=C2/SC(=Nc3ccc(F)cc3)NC2=O)s1,13
22,C/C(N)=C(/C#N)C(=O)CSc1nc2cc(Cl)ccc2s1,-7.65
23,C=CCc1ccc(OCC(O)CN2CCN(Cc3ccccc3)CC2)c(OC)c1.Cl (centres unmarked),-10.6
24,COc1ccc(CCN2CC(C(=O)O)CC2=O)cc1OC (centres unmarked),2.95

row,Compound,"hERG current change (%, negative = inhibition) at 1uM [%]"
1,COc1ccc(OCC(=O)Nc2c3c(nn2-c2ccccc2)CS(=O)(=O)C3)cc1,7.69
2,Cc1cc(C)n(-c2nc(-c3ccccc3)cs2)n1,1.91
3,OCCC1CN(CC#Cc2ccccc2)CCN1C1CCCC1 (centres unmarked),-7.79
4,Cc1[nH]n(-c2ccc([N+](=O)[O-])cc2)c(=O)c1C=NCCN1CCN(C(=O)c2ccc(Br)cc2)CC1,-77.4
5,O=C(c1ccncc1)N1CCCC(N2CCN(c3ccc(F)cc3)CC2)C1 (centres unmarked),-19.9
6,Cc1cccc(OCCNC(=O)CCNS(=O)(=O)c2ccc3ccccc3c2)c1,6.04
7,CN(C)CCCN(C(=O)c1ccc(Br)s1)c1nc2cc3c(cc2s1)OCO3.Cl,4.06
8,CCCCCCCNC1=CC(=O)CC(c2ccccc2)C1 (centres unmarked),-63.2
9,Cc1ccc(S(=O)(=O)N2CCC(C(=O)Nc3ncccc3O)CC2)cc1,-13.8
10,CCOC(=O)C1(CCCc2ccccc2)CCN(C(=O)C2CCCO2)CC1 (centres unmarked),5.58
11,O=C(CCCC(=O)N1CCN(c2cccc(Cl)c2)CC1)c1ccccc1,1.83
12,CCOC(=O)C1CCN(C(=O)C2CCN(C(=O)c3ccc([N+](=O)[O-])cc3)CC2)CC1,-28.2
13,C/C(Cn1nc([N+](=O)[O-])cc1C)=N\NC(=O)COc1ccccc1[N+](=O)[O-],7.38
14,OCCC1CN(Cc2ccc3nsnc3c2)CCN1CCc1ccccc1 (centres unmarked),-73.7
15,Cc1cc(N2CCCC2)ccc1NC(=O)CN1C(=O)NC(C)(c2ccccc2)C1=O (centres unmarked),16
16,Cc1cc(C)nc(SCCC(=O)N(C)C)n1,11
17,COc1ccc(C(=O)C2CCCN(Cc3cccn3-c3ccccn3)C2)c(C)c1 (centres unmarked),-84.8
18,CCOC(=O)c1ccc(NC(=S)N(CCN2CCCCCC2)Cc2cccs2)cc1,8.82
19,COc1ccc(/C=C/c2c([N+](=O)[O-])c(=O)n(C)c(=O)n2C)cc1OC,5.36
20,CC(CN1C(C)CCCC1C)OC(=O)c1ccccc1Br.Cl (centres unmarked),4.15
21,c1ccc(-n2c(-c3ccco3)nnc2-c2ccco2)cc1,5.9
22,CCN1CCN(C(=O)/C=C/c2ccc(F)cc2)CC1,-13.1
23,CCOC(=O)NNC(=O)CCn1c2c(c3ccccc31)CCCC2,6.89

# Reference: PMC4336329 (PLoS ONE, 2015)
